The results in this text go back to PubChem BioAssay (NCI).

The structures appear in SMILES notation. The panel holds about 83,000 compounds, 20% with a hit somewhere; the sample as a whole holds those more often.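 Testing used 96-well plates and a 48-hour single-concentration exposure. Example: -40 means 40% of the starting cells died.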 A number with no mark means an inactive call. Calls of active or inactive are those of the source. How the source made its calls: active means growth percent below 10; inactive means the rest.

Test systems include SK-MEL-2 melanoma; EKVX NSCLC; SN12C renal; UO-31 renal; TK-10 renal; ACHN renal; CAKI-1 renal; A498 renal; CCRF-CEM leukemia; MOLT-4 leukemia; RPMI-8226 leukemia; OVCAR-8 ovarian; OVCAR-5 ovarian; OVCAR-4 ovarian; SK-OV-3 ovarian; IGROV1 ovarian; OVCAR-3 ovarian; HS 578T breast; NCI/ADR-RES ovarian.
What all share (experiment): NCI-60 one-dose screen, 48 h (100 = growth as untreated, 0 = no growth, -100 = all killed)
What all share (settings): 10 µM unless noted

For `Cc1cc(=O)oc2c1ccc1oc(C#N)c(C)c12`, the growth is 115% with SK-MEL-2 melanoma; 93.7% in the assay with EKVX NSCLC; 101% in the assay on SN12C renal; 94.7% in the assay with UO-31 renal; 89.2% in the assay with TK-10 renal; 103% in the assay with ACHN renal. Further, the growth in the assay on CAKI-1 renal was 106%; in the assay with A498 renal, 75.1%; in the assay on CCRF-CEM leukemia it was 6.77% (active); with MOLT-4 leukemia it was 102%; in the assay on RPMI-8226 leukemia, 88.9%; in the assay on OVCAR-8 ovarian it was 99.5%. The growth with OVCAR-5 ovarian was 92.4%; in the assay on OVCAR-4 ovarian it was 93.1%; in the assay on SK-OV-3 ovarian, 107%; in the assay with IGROV1 ovarian it was 106%; in the assay on OVCAR-3 ovarian, 98.6%; in the assay with HS 578T breast, 91.2%. The growth in the assay with NCI/ADR-RES ovarian is 96.2%.
`COc1ccc(/C=N/C2=C(C#N)C(c3ccc(OC)cc3)c3ccc4ccccc4c3O2)cc1` (configuration not stated): the growth is 84.4% with SK-MEL-2 melanoma; 85.1% in the assay on EKVX NSCLC; 76.5% in the assay on SN12C renal; 53.7% in the assay on UO-31 renal; 87.1% in the assay with TK-10 renal; 81.4% in the assay with ACHN renal. Also, the growth with CAKI-1 renal was 37.3%; in the assay with A498 renal, 26.6%; in the assay on CCRF-CEM leukemia it was 77.4%; with MOLT-4 leukemia, 60.2%; in the assay on RPMI-8226 leukemia it was 81.7%; with OVCAR-8 ovarian, 84.7%. Further, the growth was 104% in the assay on OVCAR-5 ovarian; 85.4% in the assay on OVCAR-4 ovarian; 77.6% in the assay on SK-OV-3 ovarian; 56.2% in the assay on IGROV1 ovarian; 78.9% with OVCAR-3 ovarian; 84.2% in the assay on HS 578T breast. Moreover, the growth in the assay with NCI/ADR-RES ovarian is 45%.
Consider `O=C1Nc2ccccc2/C1=C/c1cn(C(=O)c2ccc(Cl)cc2)c2ccccc12`, for which the growth is 120% in the assay with SK-MEL-2 melanoma; 59% in the assay on EKVX NSCLC; 95.4% in the assay on SN12C renal; 74.7% with UO-31 renal; 130% in the assay on TK-10 renal; 103% with ACHN renal. In addition, the growth in the assay with CAKI-1 renal was 59.1%; with A498 renal, 116%; in the assay with CCRF-CEM leukemia it was 104%; in the assay with MOLT-4 leukemia, 109%; in the assay on RPMI-8226 leukemia, 74.5%; with OVCAR-8 ovarian it was 95.1%. Also, the growth in the assay on OVCAR-5 ovarian is 110%; with OVCAR-4 ovarian, 78.3%; in the assay with SK-OV-3 ovarian, 104%; in the assay with IGROV1 ovarian, 72.7%; in the assay on OVCAR-3 ovarian it was 98.7%; in the assay with HS 578T breast it was 106%. Moreover, the growth in the assay with NCI/ADR-RES ovarian is 104%.
For `COc1cc(N2C(=O)c3nccnc3C2=O)cc(OC)c1OC`, the growth with SK-MEL-2 melanoma was 95.5%; with EKVX NSCLC, 104%; in the assay on SN12C renal it was 94.1%; in the assay on UO-31 renal it was 87.5%; with TK-10 renal, 100%; in the assay with ACHN renal, 112%. For the same molecule, the growth in the assay on CAKI-1 renal was 97.3%; with A498 renal, 87.2%; in the assay with CCRF-CEM leukemia, 100%; with MOLT-4 leukemia, 94.5%; with RPMI-8226 leukemia, 97.6%; in the assay with OVCAR-8 ovarian it was 104%. For the same molecule, the growth in the assay with OVCAR-5 ovarian was 109%; in the assay on OVCAR-4 ovarian it was 105%; with SK-OV-3 ovarian it was 103%; with IGROV1 ovarian, 98.2%; in the assay on OVCAR-3 ovarian, 120%; in the assay on HS 578T breast, 104%. For the same molecule, the growth in the assay with NCI/ADR-RES ovarian is 104%.
Regarding `CCc1ccccc1-n1c(-c2ccc(Cl)cc2)cc(-c2ccc(Cl)cc2)c(C#N)c1=O`, the growth in the assay on SK-MEL-2 melanoma is 103%; in the assay on EKVX NSCLC, 87.5%; in the assay on SN12C renal it was 92.3%; in the assay on UO-31 renal, 75.3%; in the assay on TK-10 renal, 94.5%; with ACHN renal it was 98.8%. For the same molecule, the growth in the assay on CAKI-1 renal is 90.2%; in the assay with A498 renal, 94.9%; with CCRF-CEM leukemia, 34.4%; in the assay with MOLT-4 leukemia it was 31.8%; in the assay on RPMI-8226 leukemia, 49.3%; with OVCAR-8 ovarian it was 88.9%. Further, the growth with OVCAR-5 ovarian is 92.2%; in the assay on OVCAR-4 ovarian it was 85.9%; in the assay on SK-OV-3 ovarian it was 96.5%; in the assay on IGROV1 ovarian, 96.1%; with OVCAR-3 ovarian it was 87.7%; with HS 578T breast it was 88.4%. For the same molecule, the growth in the assay with NCI/ADR-RES ovarian was 81.7%.
On to `C=C(C)[C@@H]1CC[C@]2(C)[C@H](CC=C3[C@@H]4CC(C)(C)CC[C@]4(C(N)=O)CC[C@]32C)[C@@]1(C)CCC#N`, for which the growth was -0.287% (active) with SK-MEL-2 melanoma; 46.1% in the assay with EKVX NSCLC; -48.1% (active) in the assay with SN12C renal; 17.6% in the assay on UO-31 renal; 12.7% in the assay on TK-10 renal; 20.8% in the assay with ACHN renal. The growth was 18.4% in the assay with CAKI-1 renal; 7.55% (active) in the assay on A498 renal; 39.8% in the assay on CCRF-CEM leukemia; 24.1% with MOLT-4 leukemia; 6.44% (active) in the assay with RPMI-8226 leukemia; 26.5% with OVCAR-8 ovarian. The growth in the assay on OVCAR-5 ovarian was 47%; with OVCAR-4 ovarian, 20%; with SK-OV-3 ovarian, 48.1%; in the assay on IGROV1 ovarian, 53.1%; in the assay with OVCAR-3 ovarian, 23.5%; with HS 578T breast, 51%. Further, the growth in the assay with NCI/ADR-RES ovarian was 35%.
Regarding `COc1cc(C2CC(c3ccc(Nc4ccnc5cc(Cl)ccc45)cc3)=NN2C=O)cc(OC)c1OC` (configuration not stated), the growth in the assay with SK-MEL-2 melanoma was 97.4%; with EKVX NSCLC, 76.7%; with SN12C renal it was 86.7%; with UO-31 renal, 61.9%; with TK-10 renal, 92.8%; in the assay with ACHN renal, 87.5%. Also, the growth with CAKI-1 renal is 86.7%; in the assay with A498 renal, 93.2%; in the assay on CCRF-CEM leukemia, 58%; with MOLT-4 leukemia, 43.1%; in the assay on RPMI-8226 leukemia it was 21.3%; with OVCAR-8 ovarian, 74%. Moreover, the growth with OVCAR-5 ovarian is 109%; in the assay on OVCAR-4 ovarian, 86.3%; in the assay with SK-OV-3 ovarian, 86.8%; in the assay on IGROV1 ovarian, 106%; in the assay with OVCAR-3 ovarian, 2.55% (active); with HS 578T breast, 26.2%. Also, in the assay with NCI/ADR-RES ovarian, the growth is 73.4%.
`COc1cccc(/C=C/C(=O)c2c(C)nc3ccccc3c2/C=C/c2ccc(C)cc2)c1OC`: the growth is 77.2% in the assay on SK-MEL-2 melanoma; 80.8% in the assay with EKVX NSCLC; 52.1% with SN12C renal; 54.3% with UO-31 renal; 118% in the assay with TK-10 renal; 52.9% with ACHN renal. Besides, the growth in the assay on CAKI-1 renal was 57%; in the assay on A498 renal it was 73.8%; with CCRF-CEM leukemia it was 16.6%; in the assay with MOLT-4 leukemia, 11.3%; in the assay on RPMI-8226 leukemia, 8.55% (active); in the assay with OVCAR-8 ovarian it was 49.6%. Moreover, the growth was 67.5% in the assay with OVCAR-5 ovarian; 56.6% with OVCAR-4 ovarian; 84.8% in the assay on SK-OV-3 ovarian; 36.4% in the assay with IGROV1 ovarian; 52.4% in the assay with OVCAR-3 ovarian; 68.3% in the assay on HS 578T breast. Further, the growth in the assay with NCI/ADR-RES ovarian was 40.6%.
